Some of the results follow. The hit rate among all sequences tested is not known here.
B1: FS-876 (peptide)
chain: CASWERPRRPAGNASASA
B2: FS-1227 (peptide)
chain: CALKRRDRRMAGNASASA
B3: HC997 (peptide)
chain: CAYCLSTGCVAGNASASA
B4: FS-110 (peptide)
chain: CAYPNRPDRPAGNASASA
B5: FS-1437 (peptide)
chain: CAWGRRKARMAGNASASA
B6: FS-77 (peptide)
chain: CAQGCRKDRGAGNASASA
B7: HC1614 (peptide)
chain: CAACLRKLGVAGNASASA
B8: FS-1664 (peptide)
chain: CAYCLRKRRMAGNASASA
B9: FS-1171 (peptide)
chain: CATKKRPRRMAGNASASA
B10: FS-2390 (peptide)
chain: CAFERRSFETAGNASASA
B11: HC669 (peptide)
chain: CAGMVSKGWRAGNASASA
B12: HC629 (peptide)
chain: CAVIIKLGALAGNASASA
B13: HC2488 (peptide)
chain: CASWPCSAHLAGNASASA
B14: HC2297 (peptide)
chain: CADSEVVTSTAGNASASA
B15: HC726 (peptide)
chain: CAYLVTRHADAGNASASA
B16: FS-1302 (peptide)
chain: CAAKRRPRRMAGNASASA
B17: FS-1036 (peptide)
chain: CAMLKRFARMAGNASASA
B18: HC405 (peptide)
chain: CAYPPKPCGIAGNASASA
B19: HC36 (peptide)
chain: CAMEECTQHLAGNASASA
B20: HC1069 (peptide)
chain: CAAAQLAAPGAGNASASA
B21: HC1983 (peptide)
chain: CAAVCCSMSYAGNASASA
B22: FS-3112 (peptide)
chain: CARTRRYYLSAGNASASA

Molecular target: furin, P09958
Experiment: furin cleavage Z-score vs untreated control; higher = more cleavage, active = 3.5 or more, inactive = 1 or less, 8 variable residues between constant flanks
In short: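 Purified furin cleaved 8-mer peptides that were fused to a cDNA oligonucleotide and held on magnetic beads by their N-terminus. Each 0.01 ml reaction used a 1:10 enzyme:substrate ratio in 50 mM HEPES pH 7.5 with CaCl2 and NaCl and ran 7.5, 15 or 30 min. Released DNA was adapter-tagged by PCR and sequenced, and read counts gave abundance. The cleavage Z-score came from log counts against furin-free reactions, lowess-adjusted and scaled by median absolute deviation.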

furin, P09958, sequence (P09958 whole entry): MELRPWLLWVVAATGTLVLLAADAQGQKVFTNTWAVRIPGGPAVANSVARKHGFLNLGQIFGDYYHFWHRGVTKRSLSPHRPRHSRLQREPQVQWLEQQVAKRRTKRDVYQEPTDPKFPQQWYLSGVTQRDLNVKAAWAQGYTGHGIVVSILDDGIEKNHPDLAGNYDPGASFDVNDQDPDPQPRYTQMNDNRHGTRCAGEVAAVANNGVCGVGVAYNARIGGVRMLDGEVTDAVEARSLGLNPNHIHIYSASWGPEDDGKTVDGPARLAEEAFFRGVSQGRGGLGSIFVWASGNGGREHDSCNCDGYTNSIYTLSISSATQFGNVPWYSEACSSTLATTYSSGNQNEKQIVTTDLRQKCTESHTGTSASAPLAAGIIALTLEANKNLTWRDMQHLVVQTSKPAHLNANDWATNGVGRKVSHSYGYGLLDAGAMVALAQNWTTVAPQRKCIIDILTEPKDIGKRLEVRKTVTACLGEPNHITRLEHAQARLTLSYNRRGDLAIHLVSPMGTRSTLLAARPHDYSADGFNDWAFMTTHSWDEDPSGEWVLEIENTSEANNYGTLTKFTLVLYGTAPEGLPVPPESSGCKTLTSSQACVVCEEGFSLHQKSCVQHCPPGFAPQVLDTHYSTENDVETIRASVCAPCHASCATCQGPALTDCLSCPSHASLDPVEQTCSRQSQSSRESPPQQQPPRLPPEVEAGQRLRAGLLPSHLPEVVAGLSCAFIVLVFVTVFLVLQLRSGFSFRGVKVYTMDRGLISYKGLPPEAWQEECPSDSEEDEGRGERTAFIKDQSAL

Sequence	furin cleavage Z-score (7.5 min)	furin cleavage Z-score (15 min)	furin cleavage Z-score (30 min)
B1	-1.15 (inactive)	-0.626 (inactive)	0.927 (inactive)
B2	12 (active)	13.4 (active)	10.3 (active)
B3	-1.15 (inactive)	0.0405 (inactive)	-1.03 (inactive)
B4	-0.325 (inactive)	0.955 (inactive)	0.00762 (inactive)
B5	8.17 (active)	11.8 (active)	9.74 (active)
B6	-1.71 (inactive)	0.374 (inactive)	-0.248 (inactive)
B7	-0.73 (inactive)	-0.95 (inactive)	1.04
B8	8.61 (active)	9.15 (active)	7.84 (active)
B9	7.17 (active)	8.34 (active)	8.69 (active)
B10	-1.51 (inactive)	-1.58 (inactive)	-0.598 (inactive)
B11	-0.876 (inactive)	0.139 (inactive)	-1.14 (inactive)
B12	0.217 (inactive)	-0.103 (inactive)	0.349 (inactive)
B13	0.993 (inactive)	0.675 (inactive)	1.37
B14	-0.913 (inactive)	1.6	0.0245 (inactive)
B15	-0.934 (inactive)	-0.697 (inactive)	-0.629 (inactive)
B16	7.77 (active)	7.84 (active)	6.56 (active)
B17	9.66 (active)	12.7 (active)	9.59 (active)
B18	-0.254 (inactive)	1.24	-0.00218 (inactive)
B19	1.8	0.851 (inactive)	0.876 (inactive)
B20	0.864 (inactive)	-0.982 (inactive)	-0.549 (inactive)
B21	-0.929 (inactive)	-0.792 (inactive)	0.279 (inactive)
B22	-0.7 (inactive)	2.33	1.85

From the supplement of paper PMC3545927
